This is a sample that favours compounds with a hit; in the whole collection about 21% have one here.
CYP2C19 inhib = human CYP2C19 inhibition | CYP2C19 Supersomes, luciferin-H EGE luminescence, 30 min | P33261 | 96,000 compounds, 21% hits | inhibition, % at 5 µM;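 active means CYP2C19 inhibition above a set limit at 5 µM in the primary screen, cut at about 50% in these data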
Target sequence (P33261 whole entry, looked up): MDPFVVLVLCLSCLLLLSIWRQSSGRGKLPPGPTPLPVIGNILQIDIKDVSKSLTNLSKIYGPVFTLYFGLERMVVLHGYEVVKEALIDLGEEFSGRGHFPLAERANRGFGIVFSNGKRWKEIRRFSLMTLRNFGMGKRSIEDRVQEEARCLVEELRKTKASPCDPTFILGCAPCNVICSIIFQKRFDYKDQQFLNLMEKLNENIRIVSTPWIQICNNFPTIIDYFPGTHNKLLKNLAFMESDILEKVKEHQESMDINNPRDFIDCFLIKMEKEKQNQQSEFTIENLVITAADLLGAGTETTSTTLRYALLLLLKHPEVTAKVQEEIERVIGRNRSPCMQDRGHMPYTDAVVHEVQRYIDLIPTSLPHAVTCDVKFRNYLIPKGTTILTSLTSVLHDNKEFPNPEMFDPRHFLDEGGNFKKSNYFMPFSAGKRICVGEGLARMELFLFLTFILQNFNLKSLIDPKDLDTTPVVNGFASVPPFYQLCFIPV
MRP1 act = activators of MRP-1 | H69AR cells + doxorubicin, viability rescue, CellTiter-Glo | viability increase, % at 10 µM | 140,000 compounds, 0.61% hits;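 active means viability gain under doxorubicin at or above a set limit, the compound median plus 3 SD, cut at about 4.7% in these data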;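 further: MRP-1 overexpressing cells given doxorubicin 25 µM after compound pretreatment; 18-22 h compound pretreatment then 72 h with doxorubicin before readout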
CYP2C19 act = increases human CYP2C19 enzyme activity; P33261; recombinant CYP2C19, luciferin-H EGE luminescence; active compounds read high; 0 = fully inhibited enzyme, 1 = untreated enzyme; activation factor at 5 µM; 96,000 tested, under 10 active;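 active means activation factor of at least 2 at 5 µM in the primary screen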
CYP2C9 inh = inhibitors of human CYP2C9; P11712; inhibition, % at 5 µM; AID 777; 96,000 compounds, 20% hits; CYP2C9 Supersomes, luciferin-H conversion, luminescence;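 active means blocking of liver enzyme CYP2C9 beyond about 50% at 5 µM, limit read from the data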
MRP reversal = reverses drug resistance mediated by MRP. H69AR cells + 2 uM doxorubicin, CellTiter-Glo, 72 h. differential viability (reversal), % at 10 µM. 85,000 compounds, 0.04% hits. AID 602;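 active means viability drop by adding the cancer drug above about 55%, with treated viability meeting a 40% cutoff, limit read from the data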;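 further: larger differential means the compound sensitizes cells more to doxorubicin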
CYP2C9 act = increases human cytochrome P450 2C9 activity; P11712; recombinant CYP2C9, luciferin-H conversion, luminescence; active compounds read high; factor 1 = untreated enzyme, 0 = blocked; activation factor at 5 µM; 96,000 compounds, 1.4% hits;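 active means activation factor of 2 or more for CYP2C9 at a 5 µM dose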
Of the large screens only hits and unclear results are named; the others gave an inactive call.

N#CC1=C(N)Oc2cc(O)ccc2C1c1ccccc1 (centres undefined)	CYP2C19 inhib 65, CYP2C9 inh 77
Cc1cc(N=Cc2c(O)n(-c3ccc4c(c3)OCO4)c(=O)c3ccccc23)ccn1	CYP2C19 inhib 55, CYP2C9 inh 60
CN(CC(=O)NCc1ccncc1)S(=O)(=O)c1ccccc1	CYP2C19 inhib 94.3, CYP2C9 inh 83.4
Cc1nn(Cc2ccccc2)c2c1C(c1cccc(Cl)c1)C(C#N)=C(N)O2 (centres undefined)	CYP2C19 inhib 85.1, CYP2C9 inh 90.8
COc1ccc(OC(=O)c2cccc([N+](=O)[O-])c2)c(C(=O)/C=C/c2cccs2)c1	CYP2C19 inhib 62, CYP2C9 inh 75
Cc1ccc(N2C(N)=C(C#N)C(c3cccnc3)C3=C2CCCC3=O)cc1 (centres undefined)	none
O=C(CSc1nnc(C23CC4CC(CC(C4)C2)C3)o1)Nc1ccc(N2CCOCC2)c(Cl)c1	none
Cc1c(Br)c(C(F)(F)F)nn1CC(=O)NCc1ccccc1	none (no result: CYP2C19 inhib, CYP2C19 act, CYP2C9 inh, MRP reversal, CYP2C9 act)
CCC1(c2cccc(Cl)c2)NC(=O)N(Cc2cc(C(=O)OC)c(C)o2)C1=O (centres undefined)	CYP2C19 inhib 62.2
Cc1ccc(-c2nc3nc4ccccc4nc3n2Cc2ccco2)cc1	none
N#C/C(=C\c1c(N2CCC(C(N)=O)CC2)nc2ccccn2c1=O)S(=O)(=O)c1ccccc1	CYP2C9 inh 79
O=C1C2C(C(=O)N1c1ccncc1)C1C=CC2C12CC2 (centres undefined)	CYP2C19 inhib 92, CYP2C9 inh 75 (no result: MRP1 act)
CNC(=O)C(C)NS(=O)(=O)c1ccc(F)cc1 (centres undefined)	CYP2C19 inhib 81
CC(=O)c1c(C)[nH]c(C(=O)OCC(=O)NCCc2ccc(F)cc2)c1C	none
CCNC(=O)CSc1nnc(-c2cc(-c3ccc(Cl)cc3)nc3ccccc23)o1	none (no result: CYP2C19 inhib, CYP2C19 act, CYP2C9 inh, MRP reversal, CYP2C9 act)
O=C(OCc1nnc(-c2ccccc2)o1)c1ccc(S(=O)(=O)NCc2ccco2)cc1	CYP2C9 inh 69.7
Cn1c(SCC(=O)NCc2ccco2)nnc1-c1ccccc1	none (no result: CYP2C19 inhib, CYP2C19 act, CYP2C9 inh, CYP2C9 act)
C/C(=N/NC(=O)c1ccc2nc[nH]c2c1)c1cccs1	none (no result: CYP2C19 inhib, CYP2C19 act, CYP2C9 inh, MRP reversal, CYP2C9 act)
CCOC(=O)N1CCN(C(=O)C2CCN(CC3CCCCC3)CC2)CC1	none (no result: CYP2C19 inhib, CYP2C19 act, CYP2C9 inh, MRP reversal, CYP2C9 act)
Cc1ccc(Oc2ccc(-c3nc(N)nc(N)n3)cc2)cc1C	none
Cc1ccc2oc(-c3ccc(NC(=O)c4cccnc4)cc3)nc2c1	CYP2C9 inh 63
N#Cc1ccccc1OCCN1C(=O)c2ccccc2C1=O	CYP2C19 inhib 82, CYP2C9 inh 60
Cc1ccc2c(c1)nnn2C1CCN(S(C)(=O)=O)CC1	none
COC(=O)CSc1nnc(-c2ccc(NS(=O)(=O)c3ccccc3)cc2)o1	CYP2C9 inh 94
O=C(Nc1ccc(O)c(-c2nc3ccccc3o2)c1)C1(c2ccc(Br)cc2)CCCC1	none (no result: CYP2C19 inhib, CYP2C19 act, CYP2C9 inh, MRP reversal, CYP2C9 act)
Cc1ccc(NC(=O)COc2ccc(Br)cc2C)cc1	none (no result: CYP2C19 inhib, CYP2C19 act, CYP2C9 inh, MRP reversal, CYP2C9 act)
COc1cccc(CSc2nnc(C(F)(F)F)n2Cc2ccc(F)cc2)c1	CYP2C9 inh 61.0 (no result: MRP reversal)
COc1ccc(Cl)cc1S(=O)(=O)N1CCCC1	CYP2C9 act 2
O=S(=O)(c1cccc2cccnc12)N(CCO)CCO	none
N#CCCCN1C(=O)C(O)(CC(=O)c2ccc3c(c2)OCCO3)c2ccccc21 (centres undefined)	none
CCOc1ccc(C(=O)Nc2cc(S(=O)(=O)Nc3ccccc3Cl)ccc2N2CCOCC2)cc1	none (no result: CYP2C19 inhib, CYP2C19 act, CYP2C9 inh, MRP reversal, CYP2C9 act)
COc1ccc(C(=O)OCC(=O)NCc2ccco2)cc1S(=O)(=O)N1CCN(c2cccc(Cl)c2)CC1	CYP2C19 inhib 98, CYP2C9 inh 96 (no result: MRP reversal)
c1ccc2c(-n3cccn3)cccc2c1	none
Cc1ccc(C)c(C(=O)CC2(O)C(=O)N(C)c3ccccc32)c1 (centres undefined)	none
Cc1ccc(C(=O)NNC(=O)c2ccc(SCC3CCCO3)c([N+](=O)[O-])c2)cc1 (centres undefined)	MRP1 act 8.2
O=C(NCCc1ccc(Cl)cc1)C1CCN(S(=O)(=O)N2CCCC2)CC1	none
CN(C)Cc1ccccc1Sc1ccc(O)cc1O	none (no result: CYP2C19 inhib, CYP2C19 act, CYP2C9 inh, MRP reversal, CYP2C9 act)
CCn1c(SCc2ccccc2)nnc1C1CCN(S(=O)(=O)c2ccc(OC)cc2)CC1	CYP2C9 act 2 (no result: MRP reversal)
COc1cc(CNCCc2ccc(S(N)(=O)=O)cc2)ccc1OCC(=O)NC1CCCCC1	none (no result: MRP reversal)
ONC(=Nc1ccccc1)c1ccc(Cl)cc1	CYP2C19 inhib 89.9 (no result: MRP reversal)
Cc1ccc(NS(=O)(=O)c2ccc(OCC(=O)NCc3ccncc3)cc2)cc1	none (no result: CYP2C19 inhib, CYP2C19 act, CYP2C9 inh, MRP reversal, CYP2C9 act)
COc1cccc(-c2csc(N3CCN(Cc4ccccc4)CC3)n2)c1	none
C=C(C)CNC(=S)N1CCNC(=O)C1CC(=O)OC (centres undefined)	none (no result: CYP2C19 inhib, CYP2C19 act, CYP2C9 inh, MRP reversal, CYP2C9 act)
CCOC(=O)CCCCC(=O)c1[nH]c(=O)[nH]c1CSc1nnc2c3ccccc3n(C(C)C)c2n1	none (no result: CYP2C19 inhib, CYP2C19 act, CYP2C9 inh, MRP reversal, CYP2C9 act)
CC1=C(C(=O)OCC(C)C)C23C(=O)c4ccccc4C2(O1)OC(N)=C3C#N (centres undefined)	CYP2C19 inhib 86.3, CYP2C9 inh 68.3
Cc1c(C)[n+](=O)c2c(n1[O-])CCCCC2	none
O=C1CN(C(=O)COC(=O)c2cccc(S(=O)(=O)NCc3ccccc3)c2)c2ccccc2N1	CYP2C9 inh 68
CCN1CCN(Cc2cccc(Oc3ccccc3)c2)CC1	none
CCC1CCCCN1C(=O)CCCOc1ccccc1 (centres undefined)	CYP2C19 inhib 50
COc1cc2c(cc1NC(=O)Cc1ccc(C)cc1)oc1ccccc12	none (no result: CYP2C19 inhib, CYP2C19 act, CYP2C9 inh, MRP reversal, CYP2C9 act)
CCc1nc2ccccc2c(=O)n1CCCCn1c(CC)nc2ccccc2c1=O	none (no result: CYP2C19 inhib, MRP1 act, CYP2C19 act, CYP2C9 inh, CYP2C9 act)
CCOc1ccc(C2C=C(c3ccc(C)cc3)Nc3nnnn32)cc1 (centres undefined)	CYP2C19 inhib 83.4, CYP2C9 inh 83.9
Cc1ccc(C(=O)N/N=C2/NC(=O)CC(C(=O)Nc3ccccc3)S2)cc1 (centres undefined)	none (no result: CYP2C19 inhib, CYP2C19 act, CYP2C9 inh, MRP reversal, CYP2C9 act)
O=C1c2ccccc2C(=O)N1CCOCCN1C(=O)c2ccccc2C1=O	none
COc1cccc(C(=O)Oc2ccc3c(C)cc(=O)oc3c2C(C)=O)c1	none (no result: CYP2C19 inhib, CYP2C19 act, CYP2C9 inh, MRP reversal, CYP2C9 act)
Cc1cc(S(=O)(=O)NCc2ccco2)c(C)s1	none
CCCCOCCCNC(=O)c1cccc(OC)c1	none (no result: CYP2C19 inhib, CYP2C19 act, CYP2C9 inh, MRP reversal, CYP2C9 act)
CN(CCOc1ccc(-c2ccn(S(=O)(=O)c3cccc4ccccc34)n2)cc1)c1ccccn1	CYP2C19 inhib 50.0 (no result: MRP reversal)
CC(=O)c1ccc2c3c(cccc13)CC2	CYP2C9 act 3.6
CC(C)c1nnc(NC(=O)Cn2nc(-c3ccc4c(c3)OCCO4)ccc2=O)s1	none
C=CCn1c(Cc2ccc(OC)cc2)nnc1SCC(=O)NCCc1ccccc1	none
CCCNC(=O)c1c(N)n(-c2cc(OC)cc(OC)c2)c2nc3ccccc3nc12	CYP2C9 inh 70.4
Cc1cc(C(=O)CN2C(=O)NC(C)(c3cccc(Br)c3)C2=O)c(C)n1Cc1ccco1 (centres undefined)	none
c1cncc(-c2nc(NCC3COc4ccccc4O3)c3ccccc3n2)c1 (centres undefined)	CYP2C9 inh 87.6

Screening results as filed in PubChem.
